Tgondii IFNg = inhibitors of Toxoplasma gondii growth with IFN-gamma. Toxoplasma gondii growth in IFN-gamma-treated host cells; hits give low values. activity change, negative = inhibition, % (test concentration not listed). actives 3.8% (n = 69,000). AID 1259416; in the data active = activity change below about -70%, passing the limit was not always enough;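 also: host cells are HeLa cells infected with Toxoplasma gondii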
Hits are given with their value; – = inactive; ! = a repeat was not active. The full list was thinned out, with hits kept by preference.

SMILES	Tgondii IFNg
COc1ccc(NC(=O)Nc2ccc(-c3nc(-c4ccccc4)co3)cc2)cc1Cl	–
CCOc1ccccc1-c1nc(Cn2ccn3nc(-c4cccs4)cc3c2=O)c(C)o1	-87.4
COc1ccc(CCNCC(=O)Nc2cccc(C)c2C)cc1	–
CSc1ccc(C2c3[nH]c4ccccc4c3CCN2C(=O)c2cccc(N(C)C)c2)cc1 (configuration not stated)	–
c1cnc2c(c1)ccc1cccnc12	-96
Cc1cc(C)n(Cc2nc(-c3ccc(NC(=O)c4ccc(F)c(F)c4)cc3)oc2C)n1	–
CNC(=O)c1ccc(CN2CCCC(CCc3ccccc3C)C2)cc1 (configuration not stated)	–
O=C(COCc1nc2ccccc2[nH]1)N1CCC(CCN2CCOCC2)CC1	–
O=C(COc1ccc(Cl)cc1)N1CCC2(CC1)Nc1ccc(Cl)cc1-n1cccc12	–
COc1ccc(Cl)cc1NC(=O)Cn1ncc2c(N3CCN(c4ccccc4)CC3)ncnc21	-82
COc1cc2nccc(Oc3ccc(NC(=O)C4(C(=O)Nc5ccc(F)cc5)CC4)cc3)c2cc1OC	-91
Cc1cc(F)ccc1NC(=O)CN1C(=O)CCc2cc(S(=O)(=O)N3CCCCC3C)ccc21 (configuration not stated)	–
COc1ccccc1-n1c(-c2ccc(Br)cc2)cc2c1CC(C)(C)CC2=O	-92.2
COC(=O)c1c(NCc2ccccc2Br)c2cc(F)ccc2[nH]c1=O	–
CCOC(=O)c1cccc(NC(=O)C2=C(C)C(=O)OC23CCN(S(=O)(=O)CC)CC3)c1	–
CN1C(=O)c2cc(NS(C)(=O)=O)ccc2OC[C@H]2O[C@@H](CC(=O)N3CCOCC3)CC[C@@H]21	–
COc1ccc([C@H]2CC=CC[C@@H](C)Oc3ccccc3C(=O)N(C)[C@H](Cc3ccccc3)C(=O)N2)c(OC)c1 (mixture of isomers)	-79
O=C(NCCN1CCCC1)C1CCN(Cc2cc3ccccc3n2Cc2ccccc2Cl)CC1	–
Cc1cccc(Nc2nc(-c3nnc(-c4ccccc4)o3)nc3ccccc23)c1	–
CCN(CC)c1ncnc2c1cnn2CC(=O)NCC1CCCO1 (configuration not stated)	–
N[C@@H]1CCCN(c2c(/C=C3\SC(=O)NC3=O)cccc2-c2ccccc2)C1	–
CCN(Cc1ccccc1)C(=O)c1cc2cccnc2n(Cc2ccc(Cl)cc2)c1=O	–
COc1ncccc1CN1C[C@@H]2CN(C(=O)c3cnccn3)C[C@@H]2C1	–
Cc1cc(Cc2c(F)cccc2F)cc(C2CCN(C(=O)CC3CCCCO3)CC2)n1 (configuration not stated)	–
O=C(Nc1ccccc1)Sc1ccc(F)cc1F	–
SMILES	Tgondii IFNg
O=C(c1cc2ccccc2[nH]1)N1CCC(c2[nH]ncc2Cc2ccccc2)CC1	–
CCOc1ccc2[nH]c(=O)c(CN(C)Cc3cc(C)on3)cc2c1	–
O=C(NCc1cccc(O)c1)Nc1nc(-c2ccncc2)cs1	-73.7
CO[C@@H]1CN(C)C(=O)c2ccc(NC(=O)Nc3cc(F)ccc3F)cc2OC[C@H](C)N(C(=O)c2ccccn2)C[C@@H]1C	–
Cc1nc2n(Cc3ccccc3)c3ccccc3n2c1C(=S)Nc1ccccc1	-114
O=C(Cn1nnc(-c2cc(Cl)ccc2-n2cnnn2)n1)Nc1ccc(F)cc1	–
O=C(NCc1ccco1)C1CCCN(C(=O)Nc2ccccc2)C1 (configuration not stated)	–
COCC#Cc1ccc([C@@H]2[C@@H](CO)N3C(=O)CN(C(=O)C4CCCCC4)C[C@@H]23)cc1	–
CCOc1ccc(-c2nc(CN(c3ccc(OC)cc3)S(=O)(=O)c3cccs3)c(C)o2)cc1	–
CCN1CCn2c(C)cnc2C12CCN(S(=O)(=O)CC)CC2	–
Cc1ccc(C(=O)N2CCOCC2)cc1	–
COc1ncc(C2(O)CCN(C(=O)C(c3cccs3)c3cccs3)CC2)c(OC)n1	–
Cc1nc(OCC(=O)Nc2ccc(Br)cc2)c2ccccc2n1	–
COCCN1CCN(c2ccc3ccc(C(=O)Nc4ccc(C)cn4)cn23)CC1	–
CCCc1nc(C)cc(-c2ccc(OC)nc2)n1	–
NC(=O)c1csc(-c2cccc3ccnn23)n1	-97.6
CN(Cc1cnc2c(-c3ccccc3)cnn2c1)Cc1cccc2ncccc12	–
Clc1cc(Cl)cc(N=c2ssnc2-c2ccccc2Cl)c1	-90
CCN1c2cc(C)ccc2-n2cccc2C12CCN(S(=O)(=O)c1ccc(C(C)(C)C)cc1)CC2	–
CCC(=O)N[C@H]1CC[C@@H](CC(=O)NCc2ccccc2F)O[C@H]1CO	–
Cc1ccc(C2c3[nH]c4ccccc4c3CCN2C(=O)Cc2cccs2)cc1 (configuration not stated)	-125
Cc1noc(C)c1CN(C)C(=O)c1cccc(NCc2cccnc2)c1C	–
Cc1ccccc1C(=O)NCCc1csc(-c2ccc(Cl)cc2)n1	–
OCCN1CCN(CCCN2c3ccccc3Sc3ccc(Cl)cc32)CC1	-99.6!
CCN1c2cc(C)ccc2-n2cccc2C12CCN(C(=O)Nc1cccc(Br)c1)CC2	-84
SMILES	Tgondii IFNg
Cc1nc(N2CCCC2)nc2c1CCN(S(=O)(=O)c1ccccc1)CC2	–
COc1ccc(CN2C(=O)N(C)C3(CCN(Cc4nc(-c5ccccc5)cs4)CC3)C2=O)cc1	–
CC(C(=O)N(C)C)N(C)Cc1cnc(-c2cccc3ccccc23)nc1 (configuration not stated)	–
c1ccc(Cn2cc(CN3CCCO3)c(-c3cc4ccccc4o3)n2)cc1	–
Cc1nc(C)c(CC(=O)Nc2ncc(Cc3ccc(F)cc3)s2)s1	-80
COc1ccc(C(=O)N2CCC(c3nc(C(=O)N(C)C)c(C)o3)CC2)cc1OC	–
Fc1ccc(C(F)(F)F)cc1CN1CCCC1c1ccccn1 (configuration not stated)	–
CC(=O)c1cc(C(=O)NCCc2nc(-c3cccnc3)n[nH]2)cs1	–
Cc1cc(C)n(CCNC(=O)CC2C(=O)NCCN2C(C)C)c(=O)n1 (configuration not stated)	–
COc1ccc(Cl)cc1NC(=O)COc1nc(C)nc2ccccc12	–
COc1cccc(CN2C[C@@H]3CCN(C(=O)C4CCC4)CC[C@H]3S2(=O)=O)c1	-91
N#Cc1cccc(CN2CCn3cc(Cn4cccn4)nc3C2)c1	–
Cc1nc(N2CCOCC2)nc2c1CN(CCC(C)C)CC2	–
Cc1nc2ccc(C(=O)O)cc2nc1C	–
CCOc1cc(C(=O)NCCc2csc(-c3cccc(F)c3)n2)cc(OCC)c1OCC	–
Cc1c(NC(=O)Cc2ccccc2)c(=O)n(-c2ccccc2)n1C	–
COc1ccc(-c2nc(Nc3ccc(CN4CCC(C)CC4)cc3)c3ccccc3n2)cc1	–
CCOc1cc(OCC)cc(C(=O)Nc2ccc(Cc3ccncc3)cc2)c1	–
O=C(NCC[C@H]1CC[C@H](NS(=O)(=O)Cc2ccccc2)[C@H](CO)O1)C1CCCCC1	–
CS(=O)(=O)N1CCN(C(=O)NCc2ccccc2)CC2(CNC(=O)C2)C1 (configuration not stated)	–
CNC(=O)C1Cn2ccnc2C2(CCN(C(=O)Nc3ccccc3C)CC2)O1 (configuration not stated)	–
CC(C)(C)c1nc(CN2CCc3onc(-c4ccc5c(c4)OCO5)c3C2)no1	–
COc1ccccc1-c1nc(Cn2nnc(-c3nc(-c4cccnc4)no3)c2C)c(C)o1	–
COc1ccccc1-c1nc(CN(c2ccccc2OC)S(=O)(=O)c2ccccc2C)c(C)o1	–
Cn1cc(CN2CCCC2c2cncc(Nc3ccccn3)n2)c2cc(F)ccc21 (configuration not stated)	-100
COCc1ccc(C(=O)NC2CCCc3c2cnn3C)o1 (configuration not stated)	–
O=C(NCCc1csc(-c2ccc(F)cc2)n1)c1ccccc1	-81

High-throughput results deposited in PubChem BioAssay by Broad Institute.
